Test results from the supplement of paper PMC11624193, “Coupling cellular drug-target engagement to downstream pharmacology with CeTEAM” (Nature Communications, 2024).
Values without a mark were called inactive.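 The calls were made as follows: active = log2 fold change beyond 2 SD from the library mean after excluding viability outliers; inactive = within 2 SD.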

target: PARP1 L713F-nLuc biosensor (HCT116) (UniProt P09874); assay: PARP1 L713F-nLuc/akaLuc ratio relative to DMSO control (biosensor stabilization) (fold change); higher = more PARP1 biosensor stabilization (target engagement / stabilizer), active = hit call of the paper; conditions: stock concentration (mM; final µM = stock mM x 1): 10; 24 h
Sequence (P09874 whole entry L713F, looked up): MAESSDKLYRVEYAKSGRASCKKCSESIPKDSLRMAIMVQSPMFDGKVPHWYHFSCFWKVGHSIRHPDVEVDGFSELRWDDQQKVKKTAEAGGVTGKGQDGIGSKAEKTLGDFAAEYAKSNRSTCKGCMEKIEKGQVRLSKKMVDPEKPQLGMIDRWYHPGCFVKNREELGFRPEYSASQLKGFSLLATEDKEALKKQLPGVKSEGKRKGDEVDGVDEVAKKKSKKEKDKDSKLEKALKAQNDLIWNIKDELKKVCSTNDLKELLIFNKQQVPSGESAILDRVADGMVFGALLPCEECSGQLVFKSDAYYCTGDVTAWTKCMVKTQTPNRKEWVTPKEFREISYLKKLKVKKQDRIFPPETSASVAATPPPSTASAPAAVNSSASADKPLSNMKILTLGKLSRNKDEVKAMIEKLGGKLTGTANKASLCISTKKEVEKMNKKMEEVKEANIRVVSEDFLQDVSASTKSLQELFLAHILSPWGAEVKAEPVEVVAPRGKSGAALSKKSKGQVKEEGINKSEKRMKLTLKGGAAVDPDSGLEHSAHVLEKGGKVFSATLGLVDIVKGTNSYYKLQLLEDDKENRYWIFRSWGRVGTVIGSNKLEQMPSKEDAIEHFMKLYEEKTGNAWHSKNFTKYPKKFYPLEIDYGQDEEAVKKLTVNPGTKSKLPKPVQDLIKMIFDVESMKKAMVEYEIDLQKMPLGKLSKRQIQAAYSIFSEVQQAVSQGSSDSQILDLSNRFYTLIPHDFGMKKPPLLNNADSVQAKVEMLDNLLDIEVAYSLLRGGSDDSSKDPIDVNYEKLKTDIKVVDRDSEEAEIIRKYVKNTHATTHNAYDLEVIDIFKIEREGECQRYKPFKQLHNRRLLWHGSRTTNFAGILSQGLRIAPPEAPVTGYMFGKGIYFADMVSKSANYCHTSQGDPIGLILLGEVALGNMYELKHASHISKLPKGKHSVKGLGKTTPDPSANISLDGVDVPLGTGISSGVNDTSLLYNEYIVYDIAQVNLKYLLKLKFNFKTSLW

How did the “PARP1 L713F-nLuc/akaLuc ratio” value turn out when O=C(O)c1cnn(-c2nc3cc(OC(F)(F)F)c(Cl)cc3[nH]2)c1 was run?
Its value is 0.757.

With NC(=O)c1ccc(Oc2ccc(C(N)=O)cc2)cc1 as the molecule, how does the “PARP1 L713F-nLuc/akaLuc ratio” value read?
Its value is 1.27.

With O=C1NC(=O)/C(=C\c2cccc(C(F)(F)F)c2)S1 as the molecule, how does the “PARP1 L713F-nLuc/akaLuc ratio” value read?
Its value is 0.962.

For Cn1c(Nc2ccc(C(F)(F)F)cc2)nc2cc(Oc3ccnc(-c4ncc(C(F)(F)F)[nH]4)c3)ccc21, which “PARP1 L713F-nLuc/akaLuc ratio” value is on record?
Its value is 0.546.

NC(=O)c1ccc(I)c([N+](=O)[O-])c1 [Iniparib] was tested. Which “PARP1 L713F-nLuc/akaLuc ratio” value did it give?
Its value is 1.12.

CCNc1nc(Nc2cc(F)c(C(=O)N3CCOCC3)cc2OC)ncc1C(F)(F)F was tested. Which “PARP1 L713F-nLuc/akaLuc ratio” value did it give?
Its value is 0.683.

How did the “PARP1 L713F-nLuc/akaLuc ratio” value turn out when O=C(Nc1ccc(O)c(C(=O)O)c1)c1cccc(NC(=O)c2ccco2)c1 was run?
The value was 1.19.

How did the “PARP1 L713F-nLuc/akaLuc ratio” value turn out when NC(=O)c1cnc2[nH]ccc2c1N[C@@H]1[C@@H]2CC3C[C@H]1C[C@@](O)(C3)C2 was run?
The value was 0.774.
